BH1578 lux ind: induces V. cholerae light production without autoinducers | V. cholerae BH1578 lux reporter, luminescence, 6 h | activation, % at 18.7 µM | 0.16% of 350,000 active | AID 588436; in the data active means activation mostly above about 9.7%, no sharp cut-off
Mtb BioA inh: blocks M. tuberculosis BioA enzyme activity | purified M. tuberculosis BioA enzyme, plate reader | inhibition, % at 9.99 µM | 0.096% of 360,000 active; in the data active means inhibition above about 40%
Mtb FBA inh: inhibitors of M. tuberculosis fructose-bisphosphate aldolase; purified M. tuberculosis FBA, fluorescence read-out; inhibition, % at 1 µM; 2.3% of 360,000 active; in the data active means inhibition above about 27%
Target sequence (P9WQA3 whole entry, looked up): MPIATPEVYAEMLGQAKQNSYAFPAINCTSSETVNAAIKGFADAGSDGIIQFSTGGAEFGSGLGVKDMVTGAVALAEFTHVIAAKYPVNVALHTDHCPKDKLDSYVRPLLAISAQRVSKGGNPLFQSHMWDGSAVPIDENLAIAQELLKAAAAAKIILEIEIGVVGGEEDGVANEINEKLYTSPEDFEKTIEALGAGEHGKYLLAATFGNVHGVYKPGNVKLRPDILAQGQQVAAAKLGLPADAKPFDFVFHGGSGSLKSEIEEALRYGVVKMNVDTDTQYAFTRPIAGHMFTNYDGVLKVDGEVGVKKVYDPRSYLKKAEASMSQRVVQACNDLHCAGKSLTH
GDH-TPI counter: counter-screen for M. tuberculosis FBA inhibitors: GDH-TPI coupled enzymes; GDH-TPI coupled enzyme counterscreen, NADH absorbance; 1.2% of 360,000 active; AID 588335; inhibition, % at 4.8 µM; in the data active means inhibition above about 30%
Each line names hits and unclear results; the compound was inactive in the other large screens; ! = a repeat was not active. Rows were chosen to be rich in hits. Some 3% of all compounds tested hit in one or more screens of this group.

O=C(C[C@@H]1CC[C@H](NC(=O)Cc2cccnc2)[C@H](CO)O1)Nc1ccc(-c2ccccc2)cc1	none (no result: BH1578 lux ind, Mtb FBA inh, GDH-TPI counter)
CCOP(=O)(OCC)c1nc(/C=C/c2ccccc2)oc1NCc1ccc(OC)cc1	Mtb FBA inh active
N#CC(/C(=N/S(=O)(=O)c1cccs1)c1ccccc1)c1nc2ccccc2[nH]1 (configuration not stated)	GDH-TPI counter 43
O=[N+]([O-])c1ccc(SCCc2ccccn2)cc1	none (no result: Mtb BioA inh)
CC(C)(C)c1ccc(/C=N/N2CCN(c3ccccn3)CC2)cc1	none
CCN(CC)c1ccc(/C=N/NC(=O)c2cccc(S(=O)(=O)Nc3ccccc3OC)c2)cc1	none (no result: BH1578 lux ind, Mtb BioA inh)
COc1cc2c(cc1OC)C(c1ccc(Cl)cc1)=NCC2	none
CNc1oc(/C=C/c2ccccc2)nc1C#N	Mtb FBA inh active, GDH-TPI counter 38 (no result: Mtb BioA inh)
CCc1cc(=O)oc2c3c(cc(OCC(=O)NCc4ccccn4)c12)OC(C)(C)CC3	Mtb FBA inh 188.9
CNc1nc(N)c([N+](=O)[O-])c(NCC2CCCO2)n1 (configuration not stated)	GDH-TPI counter 34 (no result: Mtb BioA inh)
Cc1ccc(C(=O)N/C(=C\C=C\c2ccccc2)C(=O)NCc2ccco2)cc1	GDH-TPI counter 35.9 (no result: Mtb BioA inh)
COC(=O)c1cc2c(s1)-c1ccccc1OC2	Mtb FBA inh active
COCCCNC(=O)Cc1c(C)c2cc3c(cc2oc1=O)OC(C)(C)CC3	Mtb FBA inh 191.7
O=C(Oc1ccc2ccc(=O)oc2c1)c1ccco1	Mtb FBA inh active
CCC(=O)N(C)C[C@H]1Oc2cc(C3=CCCC3)ccc2S(=O)(=O)N([C@H](C)CO)C[C@H]1C	none (no result: BH1578 lux ind, Mtb FBA inh, GDH-TPI counter)
CSc1nc2nc(-c3ccccc3)cc(=O)n2[nH]1	none
Cn1c(C(=O)N2CCN(C(=O)c3ccco3)CC2)cc2c(=O)n3ccccc3nc21	Mtb FBA inh active
CC(C)c1cc(NCCOCCO)n2c(nc3ccccc32)c1C#N	Mtb FBA inh active (no result: Mtb BioA inh)
COc1ccc2nc(-c3ccccc3)[nH]c2c1	Mtb FBA inh 150
CCCCNC(=S)N1CCN(c2ccc(C(C)=O)cc2)CC1	GDH-TPI counter 34.8 (no result: Mtb BioA inh)
Cc1csc(NC(=O)c2cc(=O)[nH]c3ccc(S(=O)(=O)N4CCOCC4)cc23)n1	Mtb FBA inh 45.9 (no result: Mtb BioA inh)
O=C1NCCC/C1=N\Nc1ccc(Br)cc1	GDH-TPI counter 37 (no result: Mtb BioA inh)
CC(=O)Nc1ccc2c(c1)C(=O)N(C)[C@H]1CC[C@H](CC(=O)Nc3cn(C)nc3C)O[C@H]1CO2	none (no result: BH1578 lux ind, Mtb FBA inh, GDH-TPI counter)
CN(C)C=Nc1ccc(Cl)c(Cl)c1	none (no result: Mtb BioA inh)
O=C(Nc1ccc(S(=O)(=O)Nc2nccs2)cc1)c1nn(-c2ccc(F)cc2)ccc1=O	none (no result: Mtb BioA inh)
COc1ccc(OC)c(-n2c(C)cc(/C=C3\C(=N)N4N=C(CC(=O)N5CCOCC5)SC4=NC3=O)c2C)c1	GDH-TPI counter 31.0
O=C1Nc2ccccc2C1=Nc1ccc2[nH]c3ccccc3c2c1	Mtb FBA inh 41 (no result: Mtb BioA inh)
COc1ccc(-n2nc3cc(C)c(N)cc3n2)cc1Cl	GDH-TPI counter 36
CCC(=O)OCOc1ccc(/C=C2/CCC(CN(C)C)C2=O)cc1 (configuration not stated)	GDH-TPI counter 32 (no result: Mtb BioA inh)
C[C@@H]1CN([C@@H](C)CO)C(=O)c2cc(-c3cccnc3)cnc2O[C@H]1CN(C)C(=O)Nc1ccc(C(F)(F)F)cc1	none (no result: BH1578 lux ind, Mtb FBA inh, GDH-TPI counter)
CO[C@@H]1CN(C)C(=O)c2cc(NC(=O)C3CC3)ccc2OC[C@@H](C)N(CCC(F)(F)F)C[C@@H]1C	none (no result: BH1578 lux ind, Mtb FBA inh, GDH-TPI counter)
COc1ccc(/C=C/C(=O)N/C(=C\c2ccco2)C(=O)NCCc2nc3ccccc3[nH]2)cc1	GDH-TPI counter 34
COc1ccc(-c2cc(C(F)(F)F)c(C#N)c(SCC(=O)O)n2)cc1	none (no result: Mtb BioA inh)
O=C(/C=C/c1cccs1)Nc1ccc([N+](=O)[O-])cc1	none (no result: Mtb BioA inh)
CNC(=O)c1cc2c(s1)-c1ccccc1CC2	Mtb FBA inh active (no result: Mtb BioA inh)
C[C@@H]1CCCCO[C@H](CN(C)S(=O)(=O)c2cccs2)[C@@H](C)CN([C@H](C)CO)C(=O)c2cc(NC(=O)Nc3ccc(C(F)(F)F)cc3)ccc2O1	none (no result: BH1578 lux ind, Mtb FBA inh, GDH-TPI counter)
COc1ccc(CN(C)C[C@@H]2Oc3ccc(NC(=O)NC4CCCCC4)cc3CC(=O)N([C@H](C)CO)C[C@@H]2C)cc1	none (no result: BH1578 lux ind, Mtb FBA inh, GDH-TPI counter)
C=CCNC(=O)CSc1nc2sc3c(c2c(=O)n1CCCOC)CCC3	GDH-TPI counter 35.0
COc1cc(/C=N/NC(=O)c2sc(N)c(C#N)c2C)cc(Br)c1O	GDH-TPI counter 38
C[C@H](CO)N1C[C@H](C)[C@@H](CN(C)C(=O)C2CCC2)Oc2ncc(C#CC(C)(C)O)cc2C1=O	none (no result: BH1578 lux ind, Mtb FBA inh, GDH-TPI counter)
CN(C)/C=C/C(=O)c1ccc(Cl)c([N+](=O)[O-])c1	GDH-TPI counter 31.1 (no result: Mtb BioA inh)
Cn1c(C(=O)O)cc2c(=O)n3ccccc3nc21	Mtb FBA inh active (no result: Mtb BioA inh)
Clc1cccc(-c2cccc3nccn23)c1	Mtb FBA inh active
CCOC(=O)c1oc2nc(CC(C)C)c3c(c2c1N)CCC3	Mtb FBA inh 178.4
CCN1CCCC1CNC(=O)c1ccc2c(c1)NC(=O)/C(=C\c1ccccc1Cl)S2 (configuration not stated)	none
CN(C)c1ccc(C2CC(=O)NC3=C2C(=O)CC(C)(C)C3)cc1 (configuration not stated)	none
N#C/C(=C\c1cccc(O)c1)C(=O)O	none
C[C@H](CO)N1C[C@H](C)[C@H](CN(C)CC2CCOCC2)Oc2ncc(C#Cc3ccncc3)cc2C1=O	none (no result: BH1578 lux ind, Mtb FBA inh, GDH-TPI counter)
CC[C@@H](NS(=O)(=O)c1ccc(C)cc1)C(=O)Oc1ccc2c3c(c(=O)oc2c1)CCC3	Mtb FBA inh active (no result: Mtb BioA inh)
Cc1ccc(Nc2nc(NCC3CCCO3)nc(N)c2[N+](=O)[O-])cc1 (configuration not stated)	none (no result: Mtb BioA inh)
Oc1ccc(Cl)cc1/C=N/c1nccs1	none
CN(Cc1cc(Cl)cc(Cl)c1)[C@H]1C[C@H]2c3[nH]c4ccccc4c3CCN2C(=O)[C@H]1CO	none
CC(=O)N(C)C[C@@H]1Oc2ncc(C#CCc3ccccc3)cc2C(=O)N([C@@H](C)CO)C[C@@H]1C	none (no result: BH1578 lux ind, Mtb FBA inh, GDH-TPI counter)
CCc1cc(=O)oc2c3c(cc(OCC(=O)Nc4cccnc4)c12)OC(C)(C)CC3	Mtb FBA inh 34.2
COc1ccccc1NC(=O)N[C@@H]1CC[C@H](CCn2cc(-c3ccccc3)nn2)O[C@H]1CO	none (no result: BH1578 lux ind, Mtb FBA inh, GDH-TPI counter)
COCCCn1c(C(=O)NCCN2CCOCC2)cc2c(=O)n3ccccc3nc21	Mtb FBA inh active
Cc1ccc(/C=C2/C(=N)N3N=C(CC(=O)N4CCCC4)SC3=NC2=O)o1	GDH-TPI counter 32.8
CCOc1ccc(CCNC(=O)c2cnccn2)cc1OCC	none
COc1cccc(/C=N/NC(=S)Nc2cccc(C(=O)O)c2)c1	none (no result: Mtb BioA inh)
CCCc1cn(CC[C@@H]2CC[C@H](NC(=O)C3CCCCC3)[C@H](CO)O2)nn1	none (no result: BH1578 lux ind, Mtb FBA inh, GDH-TPI counter)
COc1ccc(-c2c(-c3ccc(OC)c(F)c3)c3ccccc3n2C)cc1	Mtb FBA inh 37.4
CCC(=O)N(C)C[C@H]1Oc2cc(-c3cccc(F)c3)ccc2S(=O)(=O)N([C@@H](C)CO)C[C@H]1C	none (no result: BH1578 lux ind, Mtb FBA inh, GDH-TPI counter)
Cc1nc2ccccn2c1C(=O)NCCCN1CCOCC1	none (no result: BH1578 lux ind)
